# From article PMC10313831, “ssDNA accessibility of Rad51 is regulated by orchestrating multiple RPA dynamics”
# Target: RPA (Rfa1-Rfa2-Rfa3) (Saccharomyces cerevisiae, UniProt P22336;P26754;P26755 1-621;1-273;1-122)
# Test: EMSA; 10 nM RPA, 150 mM KCl; 20 mM Tris-HCl pH 7.5, 150 mM KCl (15 mM in Supp. Fig. 1b), 1 mM DTT, 100 ug/mL BSA, 5 nM ssDNA, 30 C 10 min; 4% native gel in 0.2x TBE; high values mean tight binding
# Details: protein: recombinant; copies: 1;1;1; label: 5'-32P; ssDNA
# Chain of RPA (Rfa1-Rfa2-Rfa3) (P22336 whole entry, chain 1 of 3): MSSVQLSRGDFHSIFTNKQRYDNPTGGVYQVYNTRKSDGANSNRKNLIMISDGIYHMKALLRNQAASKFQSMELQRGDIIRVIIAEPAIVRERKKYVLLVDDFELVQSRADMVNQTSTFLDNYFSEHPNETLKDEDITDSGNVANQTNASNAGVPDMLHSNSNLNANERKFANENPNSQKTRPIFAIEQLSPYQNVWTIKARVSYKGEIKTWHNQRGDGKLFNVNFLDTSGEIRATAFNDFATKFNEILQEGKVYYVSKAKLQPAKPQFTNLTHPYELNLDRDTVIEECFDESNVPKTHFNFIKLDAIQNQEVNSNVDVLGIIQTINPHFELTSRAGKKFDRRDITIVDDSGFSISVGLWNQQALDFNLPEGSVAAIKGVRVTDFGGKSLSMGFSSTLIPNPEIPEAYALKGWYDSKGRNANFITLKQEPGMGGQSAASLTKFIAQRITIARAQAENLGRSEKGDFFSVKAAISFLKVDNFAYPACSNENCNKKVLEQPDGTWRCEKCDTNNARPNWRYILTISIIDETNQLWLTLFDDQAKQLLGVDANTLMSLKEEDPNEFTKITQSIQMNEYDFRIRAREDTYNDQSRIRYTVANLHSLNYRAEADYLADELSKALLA
# Chain of RPA (Rfa1-Rfa2-Rfa3) (P26754 whole entry, chain 2 of 3): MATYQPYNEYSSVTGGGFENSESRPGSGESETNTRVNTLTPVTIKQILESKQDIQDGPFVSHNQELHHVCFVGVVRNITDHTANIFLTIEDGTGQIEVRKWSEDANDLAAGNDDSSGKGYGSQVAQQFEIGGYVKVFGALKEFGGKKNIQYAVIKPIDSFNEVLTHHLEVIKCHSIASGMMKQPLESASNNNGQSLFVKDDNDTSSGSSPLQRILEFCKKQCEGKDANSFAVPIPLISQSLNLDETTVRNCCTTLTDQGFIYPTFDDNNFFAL
# Chain of RPA (Rfa1-Rfa2-Rfa3) (P26755 whole entry, chain 3 of 3): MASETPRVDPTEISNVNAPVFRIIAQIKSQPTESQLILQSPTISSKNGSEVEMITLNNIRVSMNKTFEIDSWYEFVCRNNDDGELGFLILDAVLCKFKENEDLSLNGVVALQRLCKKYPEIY
row,Sequence,binding signal
1,TTTTTTTTTT,1.24 % bound
2,TTTTTTTTTTTTTTTTTT,39.7 % bound
3,TTTTTTTTTTTTTT,3.33 ± 2.59 % bound
